Laboratory results reported in PubChem BioAssay (NCATS).
Where “and” joins values, the source holds several entries; their conditions need not be identical. Equal values may be shown once. Inconclusive results are not listed. A call without a number means that no potency is given here. Calls of active or inactive are those of the source. Unless noted, calls follow the shape of the full dose curve.

What was measured:
[1] = biological target: Bile acid receptor (Homo sapiens) (UniProt Q96RI1); experiment: qHTS assay for small molecule antagonists of farnesoid X receptor signaling (AID 588526)
Summary of the method: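 Beta-lactamase reporter antagonist mode: HEK293T FXR-UAS-bla cells, titrated compound, CDCA stimulation, 16 h 37 C, CCF4 dye 2 h RT. Data normalized to CDCA 50 uM and DMSO; Hill-fit IC50.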

[2] = biological target: Peroxisome proliferator-activated receptor gamma (Homo sapiens) (UniProt P37231); experiment: qHTS assay for small molecule agonists of peroxisome proliferator-activated receptor gamma signaling (AID 588536; active = well fitted curve in the direction sought with a large enough effect in the signal ratio, with a control signal flat, not every such curve was filed as active; the % refers to the signal ratio)
Summary of the method: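 Cells were plated and held 6–6.5 h at 37 C, then compounds were added as a titration series. After a further 16 h, CCF4 dye was loaded for 2 h at room temperature and emission at 460/530 nm recorded.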

[3] = biological target: Peroxisome proliferator-activated receptor gamma (Homo sapiens) (UniProt P37231); experiment: qHTS assay for small molecule antagonists of peroxisome proliferator-activated receptor gamma signaling (AID 588537; active = well fitted inhibition curve with a large enough effect in the signal ratio, with a control signal flat, not every such curve was filed as active; the % refers to the signal ratio;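 also: reporter cells co-stimulated with 50 nM rosiglitazone agonist during compound treatment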)
Summary of the method: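 Cell-based beta-lactamase assay; GW9662 served as the antagonist control. Stimulation used rosiglitazone, final 50 nM, 16 h, 37 C.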

[4] = qHTS assay for small molecule antagonists of peroxisome proliferator-activated receptor delta signaling (AID 588535; active = well fitted inhibition curve with a large enough effect in the signal ratio, with a control signal flat, not every such curve was filed as active; the % refers to the signal ratio;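 as to max response: cells co-treated with a PPAR-delta agonist as stimulator during compound exposure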); details: HEK293T PPARd-UAS-bla, beta-lactamase FRET ratio, 18 h; 460 nm channel
Summary of the method: (§1)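 Antagonist-mode qHTS using GeneBLAzer PPAR-delta-UAS-bla HEK293T cells; compound exposure 18 hrs at 37 C over a titration. Ratiometric CCF4 fluorescence at 460/530 nm; concentration-response points fitted to the Hill equation.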

[5] = biological target: Peroxisome proliferator-activated receptor delta (Homo sapiens) (UniProt Q03181); experiment: as above
Summary of the method: as §1

[6] = biological target: Vitamin D3 receptor (Homo sapiens) (UniProt P11473); experiment: qHTS assay for small molecule antagonists of vitamin D receptor signaling (AID 588541);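 also: receptor activated by calcitriol during compound treatment; series mostly up to about 77 µM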
Summary of the method: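 Antagonist-mode beta-lactamase reporter assay: HEK293T VDR-UAS-bla cells were exposed to titrated compound alongside 1-alpha,25-dihydroxyvitamin D3 at 3 nM final for 16 h. Values were normalized to the 50 nM agonist control and DMSO basal, with IC50 and efficacy from Hill equation fits.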

[7] = biological target: Vitamin D3 receptor (Homo sapiens) (UniProt P11473); experiment: qHTS assay for small molecule agonists of vitamin D receptor signaling (AID 588543)
Summary of the method: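 β-lactamase reporter, VDR-UAS-bla HEK293T, agonist mode. Cells plated 5 h at 37 °C, compound titration 16 h at 37 °C, CCF4 dye 2 h RT, ratio 460/530 nm. Hill fit → EC50, efficacy vs 50 nM 1α,25-(OH)2D3.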

[8] = biological target: Glucocorticoid receptor (Homo sapiens) (UniProt P04150); experiment: qHTS assay for small molecule agonists of glucocorticoid receptor signaling (AID 588532; active = well fitted curve in the direction sought with a large enough effect in the signal ratio, with a control signal flat; the % refers to the signal ratio); details: HeLa MMTV-bla, beta-lactamase ratio, agonist, 18 h; stronger effect = higher value; percent of dexamethasone control, DMSO zero
Summary of the method: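 Using MMTV-bla HeLa cells in medium with 1% stripped FBS and 25 mM HEPES, compounds were titrated and incubated overnight-length (18 h). Beta-lactamase cleavage of CCF4 was quantified by dual-emission fluorescence.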

[9] = biological target: Glucocorticoid receptor (Homo sapiens) (UniProt P04150); experiment: qHTS assay for small molecule antagonists of glucocorticoid receptor signaling (AID 588533; active = well fitted inhibition curve with a large enough effect in the signal ratio, with a control signal flat, not every such curve was filed as active; the % refers to the signal ratio;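 also: cells stimulated with 2 nM dexamethasone as agonist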)
Summary of the method: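 Antagonist-mode qHTS: compound titrations added to GRE-bla HeLa cells, then dexamethasone 2 nM final; 18 h, 37 C. CCF4 FRET fluorescence normalized to dexamethasone and DMSO; IC50 from Hill fit.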

Bile acid receptor (Homo sapiens), sequence (Q96RI1 whole entry, looked up): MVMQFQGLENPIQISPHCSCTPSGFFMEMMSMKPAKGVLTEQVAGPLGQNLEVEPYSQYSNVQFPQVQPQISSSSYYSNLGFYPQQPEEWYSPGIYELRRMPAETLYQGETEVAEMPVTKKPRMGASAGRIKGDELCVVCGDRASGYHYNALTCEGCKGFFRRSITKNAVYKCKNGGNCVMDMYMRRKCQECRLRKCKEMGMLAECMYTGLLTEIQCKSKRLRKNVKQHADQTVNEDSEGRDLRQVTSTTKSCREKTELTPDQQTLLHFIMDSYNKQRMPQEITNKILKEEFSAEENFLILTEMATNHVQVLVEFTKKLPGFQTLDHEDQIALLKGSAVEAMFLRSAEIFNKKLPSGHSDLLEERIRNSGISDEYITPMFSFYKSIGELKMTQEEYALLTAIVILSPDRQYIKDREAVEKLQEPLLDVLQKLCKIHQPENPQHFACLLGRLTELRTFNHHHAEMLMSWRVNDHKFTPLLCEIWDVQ
Vitamin D3 receptor (Homo sapiens), sequence (P11473 whole entry, looked up): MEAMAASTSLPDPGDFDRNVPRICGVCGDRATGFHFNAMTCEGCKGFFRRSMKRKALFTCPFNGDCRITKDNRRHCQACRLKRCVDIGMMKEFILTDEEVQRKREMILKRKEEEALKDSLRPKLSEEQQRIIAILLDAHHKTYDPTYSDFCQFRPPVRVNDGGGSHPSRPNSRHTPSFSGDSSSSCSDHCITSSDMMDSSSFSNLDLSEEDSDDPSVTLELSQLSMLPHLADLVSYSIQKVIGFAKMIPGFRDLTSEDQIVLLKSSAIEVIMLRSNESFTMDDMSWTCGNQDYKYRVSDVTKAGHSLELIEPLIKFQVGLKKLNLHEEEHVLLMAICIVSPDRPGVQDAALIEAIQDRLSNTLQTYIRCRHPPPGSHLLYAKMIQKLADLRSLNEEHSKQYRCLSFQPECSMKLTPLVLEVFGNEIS
Peroxisome proliferator-activated receptor gamma (Homo sapiens), sequence (P37231 whole entry, looked up): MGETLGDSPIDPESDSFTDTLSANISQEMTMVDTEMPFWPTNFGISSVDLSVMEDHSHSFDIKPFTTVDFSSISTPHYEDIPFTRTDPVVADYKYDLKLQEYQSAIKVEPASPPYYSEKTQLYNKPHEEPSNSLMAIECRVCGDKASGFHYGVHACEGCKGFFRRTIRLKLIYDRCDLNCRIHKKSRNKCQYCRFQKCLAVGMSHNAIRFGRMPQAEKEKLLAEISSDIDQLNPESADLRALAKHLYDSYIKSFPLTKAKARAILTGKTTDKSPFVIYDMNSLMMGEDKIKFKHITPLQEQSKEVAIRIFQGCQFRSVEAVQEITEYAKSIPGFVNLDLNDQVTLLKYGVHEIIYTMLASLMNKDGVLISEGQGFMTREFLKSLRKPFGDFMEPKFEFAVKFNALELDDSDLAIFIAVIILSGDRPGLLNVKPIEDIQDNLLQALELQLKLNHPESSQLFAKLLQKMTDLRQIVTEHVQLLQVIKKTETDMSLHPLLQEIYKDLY
Glucocorticoid receptor (Homo sapiens), sequence (P04150 whole entry, looked up): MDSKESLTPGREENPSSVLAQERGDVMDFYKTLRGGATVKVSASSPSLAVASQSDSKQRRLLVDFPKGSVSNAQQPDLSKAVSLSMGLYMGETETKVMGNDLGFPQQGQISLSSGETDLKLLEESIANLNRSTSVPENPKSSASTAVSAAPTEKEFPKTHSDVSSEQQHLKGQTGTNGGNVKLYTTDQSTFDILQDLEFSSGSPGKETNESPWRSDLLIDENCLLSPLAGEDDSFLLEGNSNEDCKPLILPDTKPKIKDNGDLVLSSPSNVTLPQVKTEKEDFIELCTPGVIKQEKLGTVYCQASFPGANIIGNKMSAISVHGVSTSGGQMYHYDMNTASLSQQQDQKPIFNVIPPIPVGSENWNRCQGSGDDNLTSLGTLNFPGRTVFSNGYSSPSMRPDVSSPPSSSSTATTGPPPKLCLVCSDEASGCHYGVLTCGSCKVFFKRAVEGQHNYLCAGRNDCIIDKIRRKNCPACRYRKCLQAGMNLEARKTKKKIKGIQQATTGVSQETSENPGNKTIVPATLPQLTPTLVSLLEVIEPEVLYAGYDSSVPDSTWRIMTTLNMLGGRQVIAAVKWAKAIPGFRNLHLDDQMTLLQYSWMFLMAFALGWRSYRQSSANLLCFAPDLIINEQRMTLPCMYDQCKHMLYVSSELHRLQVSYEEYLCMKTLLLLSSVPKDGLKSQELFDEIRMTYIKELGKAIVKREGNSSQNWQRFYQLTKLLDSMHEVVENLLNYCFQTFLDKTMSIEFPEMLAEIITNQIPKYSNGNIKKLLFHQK
Peroxisome proliferator-activated receptor delta (Homo sapiens), sequence (Q03181 whole entry, looked up): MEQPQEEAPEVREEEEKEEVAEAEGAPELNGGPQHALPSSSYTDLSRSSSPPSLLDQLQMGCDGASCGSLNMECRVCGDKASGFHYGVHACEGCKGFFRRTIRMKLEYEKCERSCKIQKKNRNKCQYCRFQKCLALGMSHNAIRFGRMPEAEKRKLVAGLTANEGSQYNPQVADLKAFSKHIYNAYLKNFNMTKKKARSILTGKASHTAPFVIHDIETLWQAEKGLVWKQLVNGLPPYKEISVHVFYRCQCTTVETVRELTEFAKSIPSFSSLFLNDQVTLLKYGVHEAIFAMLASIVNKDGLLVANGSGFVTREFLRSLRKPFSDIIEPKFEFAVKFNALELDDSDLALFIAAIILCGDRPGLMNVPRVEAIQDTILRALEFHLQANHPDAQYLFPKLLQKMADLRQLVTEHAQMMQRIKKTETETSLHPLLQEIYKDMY

Compound | outcome [1] | outcome [2] | outcome [3] | max response [4] | Potency [5] | outcome [6] | outcome [7] | activation [8] | outcome [9]
O=[N+]([O-])c1ccc2nc[nH]c2c1 | inactive | inactive | inactive | – | – | – | – | – | –
O=C(O)CNC(=O)c1ccc([N+](=O)[O-])cc1 | inactive | inactive | – | 53.5% | inactive | inactive | inactive | – | –
O=P(O)(OCc1ccccc1)OCc1ccccc1 | inactive | inactive | inactive | – | – | inactive | inactive | – | –
CCCCN(CCO)CCCC | inactive | inactive | inactive | 4.41% | – | inactive | – | – | –
O=Cc1ccc(CO)o1 | inactive | inactive | – | – | – | inactive | inactive | – | –
O=C1OC(=O)c2c(Cl)c(Cl)c(Cl)c(Cl)c21 | inactive | inactive | – | -11.3% | inactive | – | – | – | –
Cc1ccc(C(=O)O)cc1 | inactive | inactive | – | – | – | – | – | – | –
OCCO | inactive | inactive | – | – | – | inactive | inactive | – | –
O=C(O)c1ccc(Cl)c(Cl)c1 | inactive | inactive | inactive | 20.7% | inactive | inactive | – | – | –
BrC/C=C/CBr | inactive | inactive | inactive | 20.5% | inactive | – | – | – | –
C=Cc1ccc(C=C)cc1 | inactive | inactive | – | -5.46% | inactive | inactive | inactive | – | –
Oc1c(Cl)ccc(Cl)c1Cl | inactive | – | – | – | – | inactive | inactive | – | –
Clc1ccccn1 | inactive | – | – | 26.1% | inactive | – | inactive | – | –
CC(C)Cc1nccs1 | inactive | inactive | – | – | – | inactive | inactive | – | –
Nc1cccc(C(F)(F)F)c1 | inactive | inactive | – | 14.1% and 46.7% | inactive | – | – | – | –
Nc1cccc(N)c1 | inactive | inactive | inactive | – | – | inactive | inactive | – | –
C(=C/c1ccccc1)/c1ccccc1 | inactive | – | inactive | 11.7% | inactive | inactive | inactive | – | –
Cc1ccccc1Br | inactive | inactive | – | – | – | inactive | inactive | – | –
CCN(C(=O)N(CC)c1ccccc1)c1ccccc1 | – | – | – | – | – | – | – | -1.59% (inactive) | –
CCOC(C)(C)C | inactive | inactive | inactive | -1.23% | inactive | inactive | inactive | – | –
CCNc1ccccc1 | inactive | inactive | inactive | 13.4% | inactive | inactive | inactive | – | –

Compound | outcome [1] | outcome [2] | outcome [3] | max response [4] | Potency [5] | outcome [6] | outcome [7] | activation [8] | outcome [9]
CCNc1cc(O)ccc1C | inactive | – | – | – | – | – | inactive | – | –
COc1ccccc1[N+](=O)[O-] | inactive | – | – | – | – | inactive | inactive | – | –
C=C(C)C(=O)OCC(C)C | inactive | inactive | – | -19.3% | inactive | inactive | inactive | – | –
O=C(O)c1ccccc1Cl | inactive | inactive | – | -1.82% | inactive | inactive | inactive | – | –
CCC(O)C(C)(C)C (stereo not given) | inactive | inactive | inactive | 11.2% | inactive | – | – | – | –
C=CCCCCCCC=C | inactive | inactive | inactive | -11.7% | inactive | inactive | inactive | – | –
Cc1ccccc1C#N | inactive | inactive | – | -5.92% | – | inactive | inactive | – | –
NC=O | inactive | inactive | – | – | – | – | inactive | – | –
c1ccc2[nH]cnc2c1 | inactive | inactive | inactive | – | – | – | inactive | – | –
O=C1CCC(=O)O1 | inactive | inactive | – | 24.1% | inactive | inactive | inactive | – | –
CC(=O)c1ccccn1 | inactive | – | – | -20.6% | inactive | inactive | inactive | – | –
Cc1cccc(Br)c1 | – | – | – | – | – | – | – | -2.46% (inactive) | –
C[C@@H]1CC2(OC[C@]3(C)O[C@H]23)O[C@H]2C[C@@]3(C)[C@@H]4CC[C@H]5C(C)(C)C(O[C@@H]6OC[C@@H](O)[C@H](O)[C@H]6O)CC[C@@]56C[C@@]46CC[C@]3(C)[C@@H]12 (stereo not given in full) | – | – | – | – | – | – | – | -8.99% (inactive) | –
CCOC(=O)C(C)C(C)=O (stereo not given) | – | – | – | – | – | – | – | -10.2% (inactive) | inactive
O=C(O)c1c(Cl)cccc1Cl | inactive | – | inactive | – | – | – | – | – | –
COc1ccc(N)c(C)c1 | inactive | – | – | -12.2% | inactive | – | inactive | – | –
CC(=O)Nc1ccc(C)cc1 | – | – | – | -10.7% | inactive | inactive | inactive | 8.72% (inactive) | inactive
CCCCCCC=O | – | inactive | inactive | -42.7% | – | inactive | inactive | -0.214% (inactive) | inactive
O=C1OC(=O)c2c(Br)c(Br)c(Br)c(Br)c21 | – | inactive | inactive | 19.7% and -28% | – | inactive | inactive | -2.08% (inactive) and -7.32% (inactive) | inactive
Cc1c(N)cccc1[N+](=O)[O-] | – | inactive | – | -31.1% | inactive | – | – | -3.4% (inactive) | inactive
CC(=O)OCCC(C)C | – | inactive | inactive | -13.3% | inactive | – | – | 4.89% (inactive) | inactive

Compound | outcome [1] | outcome [2] | outcome [3] | max response [4] | Potency [5] | outcome [6] | outcome [7] | activation [8] | outcome [9]
CCc1ccccc1 | – | inactive | – | 15% | inactive | – | inactive | -5.09% (inactive) | inactive
CCNS(=O)(=O)c1ccc(C)cc1 | – | inactive | – | 8.52% | inactive | – | – | -0.758% (inactive) | inactive
COCCOC(=O)c1ccccc1C(=O)OCCOC | – | inactive | inactive | -2.63% | – | inactive | inactive | -0.475% (inactive) | inactive
CC(C)(c1cc(Br)c(OCC(Br)CBr)c(Br)c1)c1cc(Br)c(OCC(Br)CBr)c(Br)c1 (stereo not given) | – | inactive | – | -13.7% | inactive | inactive | inactive | 11.6% (inactive) | inactive
O=c1[nH][nH]c(=O)c2cc([N+](=O)[O-])ccc12 | – | inactive | inactive | 10.6% | inactive | inactive | inactive | 0.885% (inactive) | inactive
O=C(O)c1cccc(Cl)c1Cl | – | inactive | inactive | 5.12% | inactive | – | inactive | 6.71% (inactive) | inactive
CC(C)N(C)C | – | inactive | inactive | -0.77% | inactive | – | inactive | 0.0793% (inactive) | inactive
O=C(O[C@@H](C(=O)O)[C@@H](OC(=O)c1ccccc1)C(=O)O)c1ccccc1 | – | inactive | inactive | -10.6% | inactive | – | – | -3.12% (inactive) | inactive
O=C1NC(=O)c2cc([N+](=O)[O-])ccc21 | – | inactive | – | -20.7% | inactive | – | – | -4.49% (inactive) | inactive
Cc1ccc2ncccc2c1 | – | inactive | – | 20.6% | inactive | – | – | 6.61% (inactive) | inactive
Nc1cccc(S(=O)(=O)O)c1 | – | inactive | – | -7.97% | inactive | inactive | inactive | -6.32% (inactive) | inactive
CCCCCCCCC | – | – | inactive | 3.26% | inactive | inactive | inactive | -2.92% (inactive) | inactive
Cc1cccc2sc(N)nc12 | – | inactive | inactive | 24.8% | – | inactive | inactive | -9.53% (inactive) | inactive
CNc1ccccc1 | – | inactive | – | -16.9% | inactive | inactive | inactive | 19.8% (inactive) | inactive
CC=C(Cl)Cl | – | inactive | inactive | 24.9% | inactive | inactive | inactive | -2.89% (inactive) | inactive
O=C(O)c1cccc([N+](=O)[O-])c1 | – | inactive | inactive | 27.4% and 43.1% | inactive | – | – | 3.85% (inactive) | inactive
CC(C)=C1CCC(C)CC1=O (stereo not given) | – | inactive | inactive | -8.22% | inactive | inactive | inactive | -0.919% (inactive) | inactive
CN(C)c1cccc(O)c1 | – | inactive | – | -10% | inactive | inactive | inactive | -1.05% (inactive) | inactive
c1ccc2c(c1)ccc1ncccc12 | – | inactive | – | 23.6% | inactive | – | – | -5.6% (inactive) | inactive
Cc1cc(C)cc(O)c1 | – | inactive | – | 32.1% | inactive | inactive | inactive | -1.28% (inactive) | inactive
